Pf growth 48h: inhibits P. falciparum growth in the first generation, 48 h; P. falciparum luciferase growth in erythrocytes, 48 h; Potency, µM (titrated, usually from 28.7 µM), for the others: at the highest dose activity change, negative = inhibition, most hits filed as inhibitors; AID 504832; 310,000 tested, 5.9% active; note: potency is the fitted concentration of half-maximal effect; % is set by controls: 0 for no effect and ±100 for the full control effect
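Here the parasites carry a stable luciferase gene and grow inside erythrocytes in Albumax-based RPMI medium with compound for one erythrocytic cycle. Activity is scored as loss of luminescent signal.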
SARS PLpro yeast-1: SARS-CoV PLP inhibition in yeast; Potency, µM (series often up to 32.9 µM), inactives show top-dose activity, positive = growth rescue, most hits filed as activators; 330,000 tested, 0.19% active; S. cerevisiae expressing SARS-CoV PLpro, growth rescue; calls by dose curve; note: potency is the fitted concentration of half-maximal effect; 0% is about no effect; nearly all actives have a fitted effect of over 55% in size
Pf growth 96h: P. falciparum growth inhibition at 96 hour, primary screen for plastid delayed-death inhibitors. AID 504834. Potency, µM (doses to about 28.7 µM), for inactives: top-dose activity change, negative = inhibition, most hits filed as inhibitors. 320,000 tested, 6.9% active. P. falciparum luciferase reporter growth, 96 h; note: potency is the fitted concentration of half-maximal effect; % is set by controls: 0 for no effect and ±100 for the full control effect
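Plates of compound plus infected erythrocytes (2% hematocrit, 0.05% parasitemia final) incubate 96 hours, 37 C, 5% CO2. Detection reagent added; reduced luminescence from the parasites' luciferase reporter flags inhibition.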
AMA1 RON2 block: disrupts binding of P. falciparum AMA1 to RON2 | 360,000 tested, 0.2% active | AID 720542 | Potency, µM (series often up to 58.2 µM), for the others: at the top dose activity change, negative = inhibition, hits mostly inhibitors | AlphaScreen AMA1-biotinylated RON2 peptide binding;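 note: potency is the fitted concentration of half-maximal effect; 0% = vehicle wells and -100% = peptide control; nearly all actives have a fitted effect of over 45% in size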
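AMA1 (3D7) with his tag at 25 nM final met compounds first, then biotinylated RON2 peptide at 25 nM; detection used donor plus acceptor beads, 10 µg/mL apiece, read by AlphaScreen after 30 min at room temperature.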
SARS PLpro yeast-2: Inhibits SARS-CoV PLP in yeast, hit validation. shares compounds with SARS PLpro yeast-1. yeast expressing SARS-CoV PLpro, growth phenotype rescue. calls only. 1,000 tested, 19% active; call rule not given here
Active calls of the source: *; i = inactive; ? = inconclusive; . = not tested or not shown; + = active, no number; [ ] = remark or other dose. An excerpt weighted towards active compounds, which were near 9.4% of everything screened. Unless noted, calls come from the whole dose curve; as a rule, active = well fitted curve in the direction sought with a large enough effect; inconclusive = small, poorly fitted or top-dose-only effect, or another doubt; inactive = no such curve, though single readings can be large; an effect the other way counts as inactive or inconclusive.

SMILES	Pf growth 48h	SARS PLpro yeast-1	Pf growth 96h	AMA1 RON2 block	SARS PLpro yeast-2
CC1CN(S(=O)(=O)c2ccc(F)cc2)CN1C(=O)N1CCOCC1 (stereo unspecified)	2.1%	1.1%	11.3%	0.7%	.
O=C(CCN1CCN(C(c2ccccc2)c2ccccc2)CC1)N/N=C/c1ccc(O)cc1O	?	4.47µM*	5.22µM*	29.2%	i
CC(C)CC(NC(N)=O)C(=O)NCc1ccc(Cl)cc1 (stereo unspecified)	15.6%	-7.2%	-0.6%	-13.5%	.
CC(=O)NC1(c2nnnn2CCOC(=O)Nc2ccc(Cl)cc2)CCCCC1	-5.0%	10.7%	31.0%	-8.7%	.
CC(C)N1C(=O)CCC1C(=O)NCc1cccs1 (stereo unspecified)	23.8%	-2.6%	-5.4%	3.6%	.
C[C@H](CO)N1C[C@H](C)[C@@H](CN(C)S(=O)(=O)c2ccc(F)cc2)Oc2ccc(NC(=O)Cc3cn(C)c4ccccc34)cc2C1=O	.	3.2%	.	-3.6%	.
Cc1ccc(S(=O)(=O)N2CCN(C(=O)COC(=O)Cc3ccc(F)cc3)CC2)c(C)c1	10.4%	3.6%	5.1%	0.0%	.
COC(=O)c1cccc(CN2C(=O)C(C)Oc3ccc(C)cc32)c1 (stereo unspecified)	.	.	.	2.8%	.
COc1ccc(-n2c(C)c(C(C)=O)c3cc(OC(C)=O)ccc32)cc1	104.3%	6.0%	-25.9%	-1.7%	.
COc1ccc(C2Nc3ccccc3C(=O)N2O)cc1CN1CCOCC1 (stereo unspecified)	7.1%	22.4µM*	20.5%	3.5%	i
Cc1ccc(C(=O)c2cc([N+](=O)[O-])ccc2N2CCOCC2)cc1C	-4.9%	-6.7%	?	-21.7%	.
CCCC(=O)NC(c1ccccc1Cl)c1ccc2cccnc2c1O (stereo unspecified)	?	2.24µM*	?	47.0%	+
O=Cc1c(Sc2ccccc2)nc2ccccn2c1=O	.	?	7.38µM*	1.9%	i
COc1ccc(CCNC(=O)Cn2nc([N+](=O)[O-])c(Br)c2C)cc1OC	-26.7%	?	?	1.7%	i
O=C(CSc1nc2ccccc2c(=O)n1CCCN1CCOCC1)Nc1ccccc1OC(F)F	.	2.82µM*	.	-18.2%	i
CCC(=O)NC(c1ccc(C)cc1)c1ccc2cccnc2c1O (stereo unspecified)	4.65µM*	?	13.6%	-48.5%	i
C=CCC1(CC=C)CCCN1C(=O)c1cc(COc2ccc(F)c(F)c2)on1	?	-2.5%	-12.0%	48.3%	.
N=c1c(S(=O)(=O)c2ccccc2)cc2c(=O)n3ccccc3nc2n1C1CCCC1	?	1.0%	0.2%	7.5%	.
CCN(CC)P(c1n(C)cc[n+]1C)N(CC)CC	0.0%	3.3%	-0.3%	1.7%	.
COc1cccc(NC(=O)COC(=O)CNS(=O)(=O)c2c(F)cccc2F)c1	5.9%	?	?	-11.1%	i
Cc1ncc(CO)c(/C=N/NC(=S)Nc2ccc(F)cc2)c1O	-101.6%	5.62µM*	13.1µM*	25.0%[11.6 µM]	i
CCCC(=O)NC(c1ccc(N(C)C)cc1)c1ccc2cccnc2c1O (stereo unspecified)	6.57µM*	7.08µM*	-21.9%	-88.4%	?
COc1ccc(CC(=O)Nc2c3c(nn2C(C)(C)C)CS(=O)(=O)C3)cc1	2.9%	2.4%	31.1%	12.9%	.
CCOc1ccc(S(=O)(=O)NCCC(=O)NCCOc2ccccc2)cc1	?	?	-5.9%	0.9%	i
Cc1cccc(-c2noc(-c3ccc4c(c3)OCO4)n2)c1	13.7%	-0.6%	-19.6%	4.8%	.
SMILES	Pf growth 48h	SARS PLpro yeast-1	Pf growth 96h	AMA1 RON2 block	SARS PLpro yeast-2
CCCOc1cccc(CN2CCCCC2c2cccnc2)c1 (stereo unspecified)	.	8.2%	1.6%	-10.9%	.
Cc1nc(SCC(=O)c2cc3ccccc3oc2=O)c(C#N)c(C)c1C(=O)Nc1ccccc1	?	-4.7%	?	.	.
Cc1ccc(CNC(=O)/C=C/c2ccc(Br)o2)cc1	5.1%	.	0.4%	-3.8%	i
O=S(=O)(Nc1ccc2ccccc2n1)c1ccc2c(c1)CCO2	0.0%	0.1%	0.0%	-8.9%	.
COc1cccc(C(Nc2ccccn2)c2oc(CO)cc(=O)c2O)c1 (stereo unspecified)	13.1%	11.2µM*	-17.8%	-18.9%	i
CN1CCN(Cc2c(O)ccc3cc(Br)ccc23)CC1	-12.6%	-5.0%	?	-2.6%	.
CCC(C)C(=O)Nc1nccs1 (stereo unspecified)	5.3%	10µM*	11.7%	12.0%	i
CCN(CC)S(=O)(=O)c1ccc(S(=O)(=O)N2CCCC2C(=O)O)cc1 (stereo unspecified)	.	22.4µM*	-12.4%	4.1%	i
CC(C)(C)Nc1nc(N)nc(Cl)n1	21.3%	0.5%	30.7%	-2.6%	.
COc1ccc(-c2sccc2C(C)C(=O)O)cc1 (stereo unspecified)	0.0%	-5.5%	11.2%	-3.0%	.
Cc1ccc(C2=NC(C)(C)NC2=O)cc1	.	?	69.7%	4.8%	i
Brc1ccc2nc(CSc3ncn[nH]3)cn2c1	71.2%	-4.1%	51.3%	20.5%	.
Cc1c(C=O)c2ccccc2n1Cc1ccc([N+](=O)[O-])cc1	?	?	-20.5%	-21.5%	i
O=C(c1ccccc1)c1c[nH]cc1-c1ccccc1	10.7%	4.4%	1.6%	-11.5%	.
Cc1ccc(OC2=NS(=O)(=O)c3ccccc32)cc1	-10.2%	?	.	-6.6%	i
O=C(O)Cc1ccc(N=Cc2c(O)ccc3ccccc23)cc1	-1.4%	6.9%	46.2%	5.5%	.
COc1ccc(CCN2C(=O)CN=C2Nc2ccc(F)cc2)cc1OC	-1.3%	0.2%	-1.2%	-6.2%	.
CCOC(=O)c1ccc(CSC(=N)N)o1	?	0.0%	21.1%	3.5%	.
Cc1cccc(C)c1NC(=O)COC(=O)C1C2CC3OC(=O)C1C3C2 (stereo unspecified)	26.0%	11.2µM*	22.9%	-0.4%	i
COCC(O)CNc1ccccc1 (stereo unspecified)	32.3%	?	13.1µM*	-7.9%	i
COc1cccc(/C=N/NC(=O)C(=O)Nc2ccccc2OC(F)(F)C(F)F)c1O	?	3.55µM*	-2.2%	51.6%	i
C/C(=N/NS(=O)(=O)c1ccc(Br)cc1)c1ccc(NC(=O)c2ccc(C)o2)cc1	42.8%	6.3%	67.4%	-16.8%	.
O=C(c1cccc(S(=O)(=O)N2CCOCC2)c1)N1CCN(c2ccc(F)cc2)CC1	?	-4.9%	5.7%	34.1%	.
CC(=O)NC(c1ccco1)c1ccc2cccnc2c1O (stereo unspecified)	10.4µM*	?	6.6%	?	+
Cc1cc(NC(c2ccc(Cl)cc2)c2ccc3cccnc3c2O)no1 (stereo unspecified)	.	?	0.329µM*	-29.5%	i
O=C(O)CCC(=O)Nc1ccccc1C(=O)NCCc1ccccc1	60.3%	3.98µM*	125.5%	-1.2%[2.32 µM]	i
COc1ccccc1-c1noc2ncnc(Nc3cccc(C)c3)c12	?	0.7%	52.2%	4.5%	.

Screening results from PubChem.
